According to the supplement of paper PMC10037445:
Over roughly 2,900 compounds, “NF-kB SEAP reporter activity, fold change vs agonist alone” has its median near 0.99; the highest 2% begin near 2.6. The sample holds the highest values, similar compounds and a random draw of the others, so the mix is not that of the screen.

Legend:
RAW-Dual [1] = experiment: NF-kB SEAP reporter activity, fold change vs agonist alone; higher = enhanced NF-kB activity; conditions: library stock concentration (final ~1000-fold dilution): 10 mM
How it was run: (§1)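 RAW-Dual macrophages were seeded in DMEM at 50,000 cells/well in 384-well plates, given 50 nL of library stock by pin tool, and given a PRR agonist 1 h later. Plates were held at 37 °C, 5% CO2 for 20 hours, after which supernatant was read for IRF by QuantiLuc luminescence and for NF-κB by QuantiBlue absorbance at 620 nm. Reporter activity is expressed as fold change over wells that received agonist alone. A well was called cytotoxic when IncuCyte confluency fell below 70% of agonist controls in both mask sets.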

RAW-Dual [2] = experiment: NF-kB SEAP reporter activity, fold change vs agonist alone; cytotoxicity flag (confluency mask): not cytotoxic; higher = enhanced NF-kB activity
How it was run: as §1

RAW-Dual [3] = experiment: NF-kB SEAP reporter activity, fold change vs agonist alone; cytotoxicity flag (confluency mask): cytotoxic (confluency <70% of control); higher = enhanced NF-kB activity
How it was run: as §1

[4] = cytotoxicity flag (confluency mask): not cytotoxic, agonist: Imiquimod (TLR7) […]
[5] = cytotoxicity flag (confluency mask): not cytotoxic, agonist: MPLA (TLR4) […]
[6] = cytotoxicity flag (confluency mask): cytotoxic (confluency <70% of control), agonist: Imiquimod (TLR7) […]
[7] = cytotoxicity flag (confluency mask): cytotoxic (confluency <70% of control), agonist: MPLA (TLR4) […]
[8] = agonist: ODN 1826 (TLR9) 0.5 ug/mL
[9] = agonist: Pam2CSK4 (TLR2/6) 0.1 ug/mL
[10] = agonist: Pam3CSK4 (TLR2/1) 0.1 ug/mL

CCN(CC)CCNC(=O)c1ccc(N)cc1.Cl
NF-kB SEAP reporter activity (RAW-Dual [1]; [4]): 0.94
NF-kB SEAP reporter activity (RAW-Dual [1]; [5]): 1.05

O=C(CCCCCCNC(=O)c1cnc(N(c2ccccc2)c2ccccc2Cl)nc1)NO
NF-kB SEAP reporter activity (RAW-Dual [1]; [6]): 1.51
NF-kB SEAP reporter activity (RAW-Dual [1]; [7]): 2.19

CN(C)CCCNC(=O)c1ccc(-c2cc(O)c3ncccc3c2)cc1 (library stock concentration (final ~1000-fold dilution): 10 mM)
NF-kB SEAP reporter activity (RAW-Dual [2]; agonist: LPS (TLR4) 0.1 ug/mL): 0.881
NF-kB SEAP reporter activity (RAW-Dual [2]; [8]): 1.38
NF-kB SEAP reporter activity (RAW-Dual [2]; [9]): 1.13
NF-kB SEAP reporter activity (RAW-Dual [2]; [10]): 1.34

O=C(N/N=C/c1ccc(O)c(O)c1)c1cc2ccccc2cc1O (library stock concentration (final ~1000-fold dilution): 10 mM)
NF-kB SEAP reporter activity (RAW-Dual [2]; agonist: LPS (TLR4) 0.1 ug/mL): 0.616
NF-kB SEAP reporter activity (RAW-Dual [2]; [8]): 0.257
NF-kB SEAP reporter activity (RAW-Dual [2]; [9]): 0.16
NF-kB SEAP reporter activity (RAW-Dual [2]; [10]): 0.192

CN(C)c1ccc(C(=O)NCCCCCCC(=O)NO)cc1
NF-kB SEAP reporter activity (RAW-Dual [1]; [6]): 2.83
NF-kB SEAP reporter activity (RAW-Dual [1]; [7]): 2.64

CN(C)c1ccc(C(=O)NCCCCCCC(=O)NO)cc1 (library stock concentration (final ~1000-fold dilution): 10 mM)
NF-kB SEAP reporter activity (RAW-Dual [3]; agonist: LPS (TLR4) 0.1 ug/mL): 4.72
NF-kB SEAP reporter activity (RAW-Dual [3]; [8]): 2.78
NF-kB SEAP reporter activity (RAW-Dual [3]; [9]): 1.17
NF-kB SEAP reporter activity (RAW-Dual [3]; [10]): 2.01

O=C(CCCCCCC(=O)N/N=C/c1ccc(N(c2ccccc2)c2ccccc2)cc1)NO
NF-kB SEAP reporter activity (RAW-Dual [1]; [6]): 1.77
NF-kB SEAP reporter activity (RAW-Dual [1]; [7]): 2.3

CN(C)CCCNC(=O)c1ccc(-c2cc(O)c3ncccc3c2)cc1
NF-kB SEAP reporter activity (RAW-Dual [1]; [4]): 1.08
NF-kB SEAP reporter activity (RAW-Dual [1]; [5]): 1

O=C(N/N=C/c1ccc(O)c(O)c1)c1cc2ccccc2cc1O
NF-kB SEAP reporter activity (RAW-Dual [1]; [4]): 0.605
NF-kB SEAP reporter activity (RAW-Dual [1]; [5]): 0.843

CCOC(=O)NCCCC(=O)NCCc1ccccc1 (library stock concentration (final ~1000-fold dilution): 10 mM)
NF-kB SEAP reporter activity (RAW-Dual [2]; agonist: LPS (TLR4) 0.1 ug/mL): 1.31
NF-kB SEAP reporter activity (RAW-Dual [2]; [8]): 0.995
NF-kB SEAP reporter activity (RAW-Dual [2]; [9]): 1.17
NF-kB SEAP reporter activity (RAW-Dual [2]; [10]): 1.06

O=C(CCCCCCC(=O)N/N=C/c1ccc(N(c2ccccc2)c2ccccc2)cc1)NO (library stock concentration (final ~1000-fold dilution): 10 mM)
NF-kB SEAP reporter activity (RAW-Dual [3]; agonist: LPS (TLR4) 0.1 ug/mL): 5.47
NF-kB SEAP reporter activity (RAW-Dual [3]; [8]): 2.71
NF-kB SEAP reporter activity (RAW-Dual [3]; [9]): 1.09
NF-kB SEAP reporter activity (RAW-Dual [3]; [10]): 1.61

O=C(NO)c1cccc(C(=O)NCCc2ccccc2)c1 (library stock concentration (final ~1000-fold dilution): 10 mM)
NF-kB SEAP reporter activity (RAW-Dual [2]; agonist: LPS (TLR4) 0.1 ug/mL): 0.989
NF-kB SEAP reporter activity (RAW-Dual [2]; [8]): 1.12
NF-kB SEAP reporter activity (RAW-Dual [2]; [9]): 0.864
NF-kB SEAP reporter activity (RAW-Dual [2]; [10]): 0.709

O=C(CCCCCCNC(=O)c1cnc(N(c2ccccc2)c2ccccc2)nc1)NO (library stock concentration (final ~1000-fold dilution): 10 mM)
NF-kB SEAP reporter activity (RAW-Dual [3]; agonist: LPS (TLR4) 0.1 ug/mL): 4.12
NF-kB SEAP reporter activity (RAW-Dual [3]; [8]): 1.3
NF-kB SEAP reporter activity (RAW-Dual [3]; [9]): 0.825
NF-kB SEAP reporter activity (RAW-Dual [3]; [10]): 1.08

O=C(NO)c1cccc(C(=O)NCCc2ccccc2)c1
NF-kB SEAP reporter activity (RAW-Dual [1]; [4]): 1.05
NF-kB SEAP reporter activity (RAW-Dual [1]; [5]): 1.05

CCOC(=O)NCCCC(=O)NCCc1ccccc1
NF-kB SEAP reporter activity (RAW-Dual [1]; [4]): 0.961
NF-kB SEAP reporter activity (RAW-Dual [1]; [5]): 0.985

O=C(CCCCCCNC(=O)c1cnc(N(c2ccccc2)c2ccccc2)nc1)NO
NF-kB SEAP reporter activity (RAW-Dual [1]; [6]): 1.12
NF-kB SEAP reporter activity (RAW-Dual [1]; [7]): 2.14

O=C(CCCCCCNC(=O)c1cnc(N(c2ccccc2)c2ccccc2Cl)nc1)NO (library stock concentration (final ~1000-fold dilution): 10 mM)
NF-kB SEAP reporter activity (RAW-Dual [3]; agonist: LPS (TLR4) 0.1 ug/mL): 4.23
NF-kB SEAP reporter activity (RAW-Dual [3]; [8]): 2.1
NF-kB SEAP reporter activity (RAW-Dual [3]; [9]): 0.586
NF-kB SEAP reporter activity (RAW-Dual [3]; [10]): 1.47

CCN(CC)CCNC(=O)c1ccc(N)cc1.Cl (library stock concentration (final ~1000-fold dilution): 10 mM)
NF-kB SEAP reporter activity (RAW-Dual [2]; agonist: LPS (TLR4) 0.1 ug/mL): 0.999
NF-kB SEAP reporter activity (RAW-Dual [2]; [8]): 1.02
NF-kB SEAP reporter activity (RAW-Dual [2]; [9]): 0.923
NF-kB SEAP reporter activity (RAW-Dual [2]; [10]): 1.04

CC(NCc1ccc(OCc2cccc(F)c2)cc1)C(N)=O.CS(=O)(=O)O (stereo not drawn)
NF-kB SEAP reporter activity (RAW-Dual [1]; [4]): 1.73
NF-kB SEAP reporter activity (RAW-Dual [1]; [5]): 1.07

CC(NCc1ccc(OCc2cccc(F)c2)cc1)C(N)=O.CS(=O)(=O)O (stereo not drawn) (library stock concentration (final ~1000-fold dilution): 10 mM)
NF-kB SEAP reporter activity (RAW-Dual [2]; agonist: LPS (TLR4) 0.1 ug/mL): 1.08
NF-kB SEAP reporter activity (RAW-Dual [2]; [8]): 1.17
NF-kB SEAP reporter activity (RAW-Dual [2]; [9]): 0.813
NF-kB SEAP reporter activity (RAW-Dual [2]; [10]): 1.1

CCc1cnn2c(NCc3ccc[n+]([O-])c3)cc(N3CCCCC3CCO)nc12 (stereo not drawn)
NF-kB SEAP reporter activity (RAW-Dual [1]; [6]): 0.308
NF-kB SEAP reporter activity (RAW-Dual [1]; [7]): 0.225

CCc1cnn2c(NCc3ccc[n+]([O-])c3)cc(N3CCCCC3CCO)nc12 (stereo not drawn) (library stock concentration (final ~1000-fold dilution): 10 mM)
NF-kB SEAP reporter activity (RAW-Dual [3]; agonist: LPS (TLR4) 0.1 ug/mL): 0.193
NF-kB SEAP reporter activity (RAW-Dual [3]; [8]): 0.198
NF-kB SEAP reporter activity (RAW-Dual [3]; [9]): 0.0843
NF-kB SEAP reporter activity (RAW-Dual [3]; [10]): 0.182

Cc1cn(-c2cc(NC(=O)c3ccc(C)c(Nc4nccc(-c5cccnc5)n4)c3)cc(C(F)(F)F)c2)cn1.Cl
NF-kB SEAP reporter activity (RAW-Dual [1]; [5]): 2.49

Cc1cn(-c2cc(NC(=O)c3ccc(C)c(Nc4nccc(-c5cccnc5)n4)c3)cc(C(F)(F)F)c2)cn1.Cl (library stock concentration (final ~1000-fold dilution): 10 mM)
NF-kB SEAP reporter activity (RAW-Dual [2]; agonist: LPS (TLR4) 0.1 ug/mL): 2.23
NF-kB SEAP reporter activity (RAW-Dual [2]; [8]): 1.41
NF-kB SEAP reporter activity (RAW-Dual [2]; [9]): 0.403
NF-kB SEAP reporter activity (RAW-Dual [2]; [10]): 0.466

Nc1nc(NC2CC2)c2ncn(C3C=CC(CO)C3)c2n1 (stereo not drawn) (library stock concentration (final ~1000-fold dilution): 10 mM)
NF-kB SEAP reporter activity (RAW-Dual [2]; agonist: LPS (TLR4) 0.1 ug/mL): 1.05
NF-kB SEAP reporter activity (RAW-Dual [2]; [8]): 1.07
NF-kB SEAP reporter activity (RAW-Dual [2]; [9]): 1.35
NF-kB SEAP reporter activity (RAW-Dual [2]; [10]): 1.07

Nc1nc(NC2CC2)c2ncn(C3C=CC(CO)C3)c2n1 (stereo not drawn)
NF-kB SEAP reporter activity (RAW-Dual [1]; [5]): 1.16

CCN(CC)C(=O)C1(c2ccccc2)CC1CN.Cl (stereo not drawn)
NF-kB SEAP reporter activity (RAW-Dual [1]; [4]): 1.02
NF-kB SEAP reporter activity (RAW-Dual [1]; [5]): 1.1
